Assay results reported in PubChem BioAssay (NCI).
Several values for one entry are separate records, joined by “and”; a condition that tells them apart may be missing. Equal entries are not always repeated. The panel holds about 83,000 compounds, 20% with a hit somewhere; the sample as a whole holds those more often.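 Negative percent growth values reflect cell death: -40 means 40% of the cells present at the start died, and -100 means all died.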 Activity calls are given as the source filed them. The calls were made as follows: active = growth percent below 10; inactive = the rest.

Key:
Assay in all cases: NCI-60 one-dose screen, 48 h (100 = growth as untreated, 0 = no growth, -100 = all killed)
T-47D breast = test system: T-47D breast
BT-549 breast = test system: BT-549 breast
MDA-MB-435 melanoma = test system: MDA-MB-435 melanoma
SW-620 colon = test system: SW-620 colon
MCF7 breast = test system: MCF7 breast
HCT-116 colon = details: 10 µM unless noted
HCC-2998 colon = test system: HCC-2998 colon
KM12 colon = test system: KM12 colon

Which results are given for `Oc1c(Cl)cc(Cl)c2cccnc12`?
growth (T-47D breast; 10 µM unless noted): 52.4% (inactive) and 43.4% (inactive); growth (BT-549 breast; 10 µM unless noted): 53.1% (inactive) and 40.3% (inactive); growth (MDA-MB-435 melanoma; 10 µM unless noted): 63.1% (inactive) and 54.3% (inactive); growth (SW-620 colon; 10 µM unless noted): 54.9% (inactive) and 57.5% (inactive); growth (MCF7 breast; 10 µM): 50.8% (inactive) and 29.1% (inactive); growth (HCT-116 colon): 40.6% (inactive) and 25.6% (inactive); growth (HCC-2998 colon; 10 µM unless noted): 74.6% (inactive) and 69.2% (inactive)

What does the source list for `O=C1C2=C(Nc3cc([N+](=O)[O-])ccc3N2)OC1c1c2ccccc2cc2ccccc12` (stereo not drawn)?
growth (T-47D breast; 10 µM unless noted): 47.4% (inactive); growth (BT-549 breast; 10 µM unless noted): 23.3% (inactive); growth (MDA-MB-435 melanoma; 10 µM unless noted): 73% (inactive); growth (SW-620 colon; 10 µM unless noted): 21.8% (inactive); growth (MCF7 breast; 10 µM): 22.3% (inactive); growth (HCT-116 colon): 15.5% (inactive); growth (HCC-2998 colon; 10 µM unless noted): 72.6% (inactive)

`COc1cc(/C=C/C(C)=O)ccc1O` was tested. Which growth (T-47D breast; 10 µM unless noted) did it give?
The growth was 97.2% (inactive) and 106% (inactive).

What about the growth (BT-549 breast; 10 µM unless noted) of the same compound?
Its growth is 104% (inactive).

And the growth (MDA-MB-435 melanoma; 10 µM unless noted)?
The growth was 101% (inactive) and 106% (inactive).

What about the growth (SW-620 colon; 10 µM unless noted) of the same compound?
Its growth is 104% (inactive) and 110% (inactive).

And the growth (MCF7 breast; 10 µM)?
Its growth is 96.8% (inactive) and 98.8% (inactive).

And the growth (HCT-116 colon)?
The growth was 104% (inactive) and 103% (inactive).

With `COc1ccc(-c2cscc2N)cc1` as the compound, how does the growth (T-47D breast; 10 µM) read?
Its growth is 60% (inactive).

What about the growth (T-47D breast; 100 µM) of the same compound?
The growth was 17.3% (inactive).

And the growth (BT-549 breast; 10 µM)?
The growth was 69.5% (inactive).

What about the growth (BT-549 breast; 100 µM) of the same compound?
Its growth is -32.7% (active).

What about the growth (MDA-MB-435 melanoma; 10 µM) of the same compound?
Its growth is 79.1% (inactive).

And the growth (MDA-MB-435 melanoma; 100 µM)?
The growth was 30.4% (inactive).

And the growth (SW-620 colon; 10 µM)?
The growth was 88.5% (inactive).

And the growth (SW-620 colon; 100 µM)?
Its growth is 48.4% (inactive).

And the growth (MCF7 breast; 10 µM)?
The growth was 47.3% (inactive).

What about the growth (MCF7 breast; 100 µM) of the same compound?
Its growth is 19.9% (inactive).

What about the growth (HCC-2998 colon; 10 µM) of the same compound?
The growth was 80.1% (inactive).

And the growth (HCC-2998 colon; 100 µM)?
The growth was 39.6% (inactive).

Which growth (T-47D breast; 10 µM unless noted) does the source give for `Cn1c2ccccc2c2nnc(N/N=C/c3ccccn3)nc21` here?
The growth was 19.2% (inactive).

What about the growth (BT-549 breast; 10 µM unless noted) of the same compound?
Its growth is -24.2% (active).

What about the growth (MDA-MB-435 melanoma; 10 µM unless noted) of the same compound?
The growth was 19.1% (inactive).

And the growth (SW-620 colon; 10 µM unless noted)?
The growth was 31.3% (inactive).

And the growth (MCF7 breast; 10 µM)?
The growth was 13.3% (inactive).

And the growth (HCT-116 colon)?
Its growth is 14.4% (inactive).

And the growth (HCC-2998 colon; 10 µM unless noted)?
The growth was 34.5% (inactive).

With `CNc1ccc2c(c1)c1ccccc1n2C` as the compound, how does the growth (T-47D breast; 10 µM unless noted) read?
Its growth is 91.3% (inactive).

What about the growth (BT-549 breast; 10 µM unless noted) of the same compound?
Its growth is 106% (inactive).

And the growth (MDA-MB-435 melanoma; 10 µM unless noted)?
The growth was 115% (inactive).

And the growth (SW-620 colon; 10 µM unless noted)?
The growth was 111% (inactive).

What about the growth (MCF7 breast; 10 µM) of the same compound?
The growth was 97.5% (inactive).

And the growth (HCT-116 colon)?
The growth was 107% (inactive).

What does the source list for `CN(C)c1ccc(/C=N/N=C(\C#N)[S][Sn]([Cl])([c]2ccccc2)[c]2ccccc2)cc1`?
growth (T-47D breast; 10 µM unless noted): -65.8% (active); growth (BT-549 breast; 10 µM unless noted): 57.5% (inactive); growth (MDA-MB-435 melanoma; 10 µM unless noted): 15.6% (inactive); growth (SW-620 colon; 10 µM unless noted): -52.2% (active); growth (MCF7 breast; 10 µM): -81.9% (active); growth (HCT-116 colon): -59.4% (active); growth (HCC-2998 colon; 10 µM unless noted): 63.5% (inactive)

With `CC(=O)Nc1cccc2cc(O)ccc12` as the compound, how does the growth (T-47D breast; 10 µM unless noted) read?
The growth was 97% (inactive) and 103% (inactive).

And the growth (BT-549 breast; 10 µM unless noted)?
The growth was 118% (inactive) and 145% (inactive) and 94.5% (inactive).

What about the growth (MDA-MB-435 melanoma; 10 µM unless noted) of the same compound?
Its growth is 107% (inactive) and 117% (inactive) and 103% (inactive).

And the growth (SW-620 colon; 10 µM unless noted)?
The growth was 104% (inactive) and 92% (inactive) and 98.7% (inactive).

And the growth (MCF7 breast; 10 µM)?
The growth was 99.3% (inactive) and 99.8% (inactive) and 91.6% (inactive).

What about the growth (HCT-116 colon) of the same compound?
Its growth is 85.9% (inactive) and 103% (inactive) and 91.2% (inactive).

And the growth (HCC-2998 colon; 10 µM unless noted)?
Its growth is 115% (inactive) and 108% (inactive) and 95% (inactive).

How did the growth (T-47D breast; 10 µM unless noted) turn out when `NC(N)=N/N=C/c1ccc([N+](=O)[O-])o1` was run?
The growth was 96.7% (inactive).

What about the growth (BT-549 breast; 10 µM unless noted) of the same compound?
The growth was 94.5% (inactive).

And the growth (MDA-MB-435 melanoma; 10 µM unless noted)?
Its growth is 115% (inactive).

What about the growth (SW-620 colon; 10 µM unless noted) of the same compound?
The growth was 105% (inactive).

What about the growth (MCF7 breast; 10 µM) of the same compound?
The growth was 72.4% (inactive).

What about the growth (HCT-116 colon) of the same compound?
The growth was 89% (inactive).

What about the growth (HCC-2998 colon; 10 µM unless noted) of the same compound?
The growth was 88% (inactive).

What does the source list for `O=C(Nc1c(Cl)cccc1Cl)Oc1cccc2cccnc12`?
growth (T-47D breast; 10 µM): 30.2% (inactive); growth (T-47D breast; 100 µM): 7.28% (active); growth (BT-549 breast; 10 µM): 78.5% (inactive); growth (BT-549 breast; 100 µM): 23.5% (inactive); growth (MDA-MB-435 melanoma; 10 µM): 53.6% (inactive); growth (MDA-MB-435 melanoma; 100 µM): 23.8% (inactive); growth (SW-620 colon; 10 µM): 26.8% (inactive); growth (SW-620 colon; 100 µM): 23.5% (inactive); growth (MCF7 breast; 10 µM): 3.58% (active); growth (MCF7 breast; 100 µM): -1.84% (active); growth (KM12 colon; 10 µM): 47% (inactive); growth (KM12 colon; 100 µM): 5.56% (active)

`CN(Cc1cnc2nc(N)nc(N)c2n1)c1ccc(C(=O)NC(CCC(=O)O)C(=O)O)cc1` (stereo not drawn) was tested. Which growth (T-47D breast; 10 µM unless noted) did it give?
The growth was 67.6% (inactive).

And the growth (BT-549 breast; 10 µM unless noted)?
The growth was 48.4% (inactive).

And the growth (MDA-MB-435 melanoma; 10 µM unless noted)?
Its growth is 30.6% (inactive).

What about the growth (SW-620 colon; 10 µM unless noted) of the same compound?
Its growth is 27.5% (inactive).

And the growth (MCF7 breast; 10 µM)?
The growth was 24.3% (inactive).

What does the source list for `N#CC1C(=O)SC2c3ccccc3C(=O)c3ccccc3C12` (stereo not drawn)?
growth (T-47D breast; 10 µM unless noted): 89% (inactive); growth (BT-549 breast; 10 µM unless noted): 101% (inactive); growth (MDA-MB-435 melanoma; 10 µM unless noted): 107% (inactive); growth (SW-620 colon; 10 µM unless noted): 101% (inactive); growth (MCF7 breast; 10 µM): 98.9% (inactive); growth (HCT-116 colon): 102% (inactive); growth (HCC-2998 colon; 10 µM unless noted): 102% (inactive)

Which growth (T-47D breast; 10 µM unless noted) does the source give for `N#CSCc1ccc(Cl)c(CSC#N)c1` here?
Its growth is 57.5% (inactive).

And the growth (BT-549 breast; 10 µM unless noted)?
Its growth is 14.1% (inactive).

What about the growth (MDA-MB-435 melanoma; 10 µM unless noted) of the same compound?
Its growth is 3.85% (active).

What about the growth (SW-620 colon; 10 µM unless noted) of the same compound?
The growth was 20.4% (inactive).

And the growth (MCF7 breast; 10 µM)?
Its growth is 16.1% (inactive).

How did the growth (T-47D breast; 10 µM unless noted) turn out when `Cc1cc(N)c2ccccc2[n+]1CCCCCCCCCC[n+]1c(C)cc(N)c2ccccc21` was run?
Its growth is 5.34% (active) and -12.1% (active).

And the growth (BT-549 breast; 10 µM unless noted)?
Its growth is -29% (active) and -15.7% (active).

And the growth (MDA-MB-435 melanoma; 10 µM unless noted)?
Its growth is -77.2% (active) and 6.1% (active).

What about the growth (SW-620 colon; 10 µM unless noted) of the same compound?
The growth was 11.6% (inactive) and 18.1% (inactive).

What about the growth (MCF7 breast; 10 µM) of the same compound?
Its growth is 11.9% (inactive) and -3.39% (active).

And the growth (HCT-116 colon)?
The growth was 4.6% (active) and 3.4% (active).

And the growth (HCC-2998 colon; 10 µM unless noted)?
The growth was 0.513% (active).

For `CC(C)(C)c1ccc(O)c(C2CCCCC2)c1`, which growth (T-47D breast; 10 µM unless noted) is on record?
Its growth is 108% (inactive).

And the growth (BT-549 breast; 10 µM unless noted)?
Its growth is 127% (inactive).

And the growth (MDA-MB-435 melanoma; 10 µM unless noted)?
The growth was 117% (inactive).

What about the growth (SW-620 colon; 10 µM unless noted) of the same compound?
Its growth is 99.6% (inactive).

And the growth (MCF7 breast; 10 µM)?
Its growth is 101% (inactive).

What about the growth (HCT-116 colon) of the same compound?
Its growth is 95% (inactive).
